TbPYK inhibitor = blocks Trypanosoma brucei pyruvate kinase; Q57TT1; TbPYK enzyme, Kinase-Glo Plus ATP luminescence, 45 min; Potency, µM (series often up to 76.8 µM), hits mostly inhibitors; 0.12% of 410,000 active; note: nearly all actives have a fitted effect of over 50% in size
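Luminescence from Kinase-Glo Plus, added after a 45-minute room-temperature reaction, served as the end-point read-out. The enzyme and substrate were preincubated with compound before ADP (130 uM final) initiated turnover. Concentration-effect curves came from normalized qHTS data.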
Shiga inhibitor = blocks Shiga toxin action in Vero cells. Vero cells, Shiga toxin protein synthesis inhibition reporter. inhibition, % at 38.7 µM. 9.2% of 290,000 active; in the data active = inhibition mostly above about 28%, no sharp cut-off; inactive = mostly below about 43%
Sm TGR inh = blocks Schistosoma mansoni thioredoxin glutathione reductase | purified TGR, DTNB reduction, TNB absorbance 405 nm | Potency, µM (titrated, usually from 114 µM), usual class: inhibitors | 3% of 360,000 active | AID 485364; note: nearly all actives have a fitted effect of over 60% in size
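TGR 20 nM + NADPH 100 uM (dispensed conc.), cpd preinc 15 min RT; start with NADPH (500 uM addition) then DTNB (15 mM addition). Kinetic TNB absorbance, 405 nm filter. Four-parameter Hill fit across titration.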
FBPA Giardia inh = Giardia lamblia aldolase inhibition; purified Giardia FBPA; A8B2U2; Potency, µM (titrated, usually from 59.6 µM), hits mostly inhibitors; 0.71% of 290,000 active; note: nearly all actives have a fitted effect of over 55% in size
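Giardia FBPA (40 nM reagent) was preincubated 10 min at RT with compound (up to 57.5 uM final), then substrate plus GAPDH/TPI/NAD/arsenate coupling system with diaphorase/resazurin was added; resorufin fluorescence (525/598 nm) was read after 20 min.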
LmPK inhibitor = blocks Leishmania mexicana pyruvate kinase activity. Q27686. purified LmPK, Kinase-Glo ATP luminescence, 1 h. Potency, µM (highest dose often 57.5 µM), actives largely listed as inhibitors. 0.37% of 290,000 active. AID 1721
Target sequence (Q27686 whole entry, looked up): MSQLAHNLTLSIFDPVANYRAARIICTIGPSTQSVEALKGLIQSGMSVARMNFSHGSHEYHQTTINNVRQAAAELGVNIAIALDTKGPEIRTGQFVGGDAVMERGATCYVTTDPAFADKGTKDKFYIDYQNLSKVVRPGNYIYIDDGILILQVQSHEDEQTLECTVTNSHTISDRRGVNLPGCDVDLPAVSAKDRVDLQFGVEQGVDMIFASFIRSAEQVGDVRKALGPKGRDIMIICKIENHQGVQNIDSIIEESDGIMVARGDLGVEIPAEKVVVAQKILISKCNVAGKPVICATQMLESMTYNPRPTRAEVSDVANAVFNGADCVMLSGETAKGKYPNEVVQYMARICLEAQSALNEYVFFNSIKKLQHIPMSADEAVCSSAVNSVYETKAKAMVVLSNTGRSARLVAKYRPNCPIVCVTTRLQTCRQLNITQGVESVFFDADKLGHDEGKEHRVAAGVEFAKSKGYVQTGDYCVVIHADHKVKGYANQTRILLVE
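0.1 nM LmPK, 0.5 mM PEP, 0.1 mM ADP; 50 mM imidazole pH 7.2, 7 mM MgCl2, 50 mM KCl; 1 h RT. Kinase-Glo luminescence readout, normalized to no-enzyme (full inhibition) and uninhibited wells.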
Cycloheximide cs = affects cycloheximide protein synthesis inhibition readout, counter-screen; cell reporter, cycloheximide protein synthesis inhibition counterscreen; max response, %; 12% of 300,000 active; AID 2314; in the data active = max response mostly above about 13%, no sharp cut-off; inactive = mostly below about 14%; note: read at 38.3 µM for the half of the compounds with a filed dose
Large screens that a line does not name were inactive. Many of the other results were omitted from the sample, so hits are more common in it than they were. Unless noted, calls come from the whole dose curve; as a rule, active = well fitted curve in the direction sought with a large enough effect; inconclusive = small, poorly fitted or top-dose-only effect, or another doubt; inactive = no such curve, though single readings can be large; an effect the other way counts as inactive or inconclusive.

O=C(Nc1ccc(Cl)cc1)Nc1ccon1	Shiga inhibitor 29, Cycloheximide cs 15 (no result: FBPA Giardia inh)
C/C(=N\NC(=O)c1cccnc1)c1ccc(OC2OCCOC2Oc2ccc(/C(C)=N/NC(=O)c3cccnc3)cc2)cc1 (stereo not drawn)	Shiga inhibitor 54, Cycloheximide cs 16
C[C@@H]1O[C@H](O[C@@H]2C(O)[C@H](O)[C@@H](CO)O[C@H]2Oc2cc(O)c3c(=O)cc(-c4ccc(O)cc4)oc3c2)[C@H](O)[C@H](O)[C@H]1O (stereo partly drawn)	none (no result: TbPYK inhibitor, Sm TGR inh, LmPK inhibitor)
Cc1nc2cnc(Oc3cccc(Cl)c3)nc2n(Cc2ccc(F)cc2)c1=O	none (no result: TbPYK inhibitor, Shiga inhibitor, Sm TGR inh, LmPK inhibitor, Cycloheximide cs)
CC(C)Cc1nnc(NC(=O)c2cc([N+](=O)[O-])ccc2N2CCOCC2)s1	FBPA Giardia inh inconclusive, Cycloheximide cs 18.9
O=C(Nc1ccc2ccccc2c1)c1cccc(F)c1	Shiga inhibitor 90, Cycloheximide cs 52
COc1ccc(C(=O)c2ccc(C)cc2)c(O)c1	none (no result: Shiga inhibitor, Sm TGR inh, FBPA Giardia inh, LmPK inhibitor, Cycloheximide cs)
CC1CCCN(Cc2c(O)ccc3c2O/C(=C\c2ccco2)C3=O)C1 (stereo not drawn)	Sm TGR inh 25µM
Cc1cc(-c2ccccc2)n[nH]1	none
Cc1cc(N2CCOCC2)ccc1/C=C1\C(=O)NC(=O)N(c2ccccc2)C1=O	TbPYK inhibitor inconclusive, Sm TGR inh inconclusive
O=C(NCc1ccccc1Cl)C1CCCN(C(=O)c2cnn(-c3ccc(F)cc3)c2-n2cccc2)C1 (stereo not drawn)	none (no result: Shiga inhibitor, FBPA Giardia inh, LmPK inhibitor, Cycloheximide cs)
O=C(COc1ccccc1)N=C1SC2CS(=O)(=O)CC2N1c1ccccc1 (stereo not drawn)	none
O=C(CC1C(=O)N(c2ccc(F)cc2)C(=O)N1Cc1ccc2c(c1)OCO2)Nc1ccc(Cl)cc1 (stereo not drawn)	none (no result: Shiga inhibitor, FBPA Giardia inh, LmPK inhibitor, Cycloheximide cs)
COc1ccccc1Nc1cc(C(=O)NC2CCCC2)c2ccccc2n1	none (no result: FBPA Giardia inh)
O=c1c2ccccc2sn1-c1cc(S(=O)(=O)N2CCOCC2)ccc1N1CCOCC1	TbPYK inhibitor 4.5µM, Sm TGR inh 25µM, FBPA Giardia inh inconclusive
O=S(=O)(c1ccc(Cl)c(NC(=S)N/N=C/c2c(F)cccc2F)c1)N1CCOCC1	none
COc1ccccc1C(=O)N/N=C(\C)c1cccnc1	none (no result: Shiga inhibitor, Sm TGR inh, FBPA Giardia inh, LmPK inhibitor, Cycloheximide cs)
O=c1c2c3c(sc2nc(NCCO)n1Cc1ccco1)CCCCC3	Cycloheximide cs 14
O=c1oc2c(CN3CCOCC3)c(O)ccc2c2c1CCCC2	Sm TGR inh 79µM
O=C(O)c1cc(-c2ccc3c(c2)OCO3)nc2ccc(Cl)cc12	none (no result: FBPA Giardia inh)
N#Cc1nc(/C=C/c2ccc(F)cc2)oc1N1CCCCCC1	none (no result: Shiga inhibitor, FBPA Giardia inh, LmPK inhibitor, Cycloheximide cs)
COC(=O)c1ccc(COC(=O)c2ccccn2)cc1	Shiga inhibitor 86, Cycloheximide cs 38
CSc1nc(N(CCO)CCO)c2sc3nc(-c4ccco4)c4c(c3c2n1)CCC4	Sm TGR inh 2.5µM, FBPA Giardia inh inconclusive
COC(=O)COc1cccc(NC(=O)c2cccc(C)c2)c1	Cycloheximide cs 17 (no result: Sm TGR inh)
CC(C)Oc1ccc(CNS(=O)(=O)c2ccc3c(c2)C(C)(C)C(=O)N3C)cc1	none (no result: Shiga inhibitor, FBPA Giardia inh, LmPK inhibitor, Cycloheximide cs)
COc1ccccc1NC(=O)C1=C(C)Nc2nc(SCc3ccccc3Cl)nn2C1c1cccnc1 (stereo not drawn)	none (no result: Shiga inhibitor, FBPA Giardia inh, LmPK inhibitor, Cycloheximide cs)
Cc1c(C)c2cc(Cl)c(O)c(CN3CCCCC3)c2oc1=O	none
O=C(Oc1ccc(F)cc1C(=O)/C=C/c1cccs1)c1cccc([N+](=O)[O-])c1	Shiga inhibitor 49
CSCC(=O)N1CCC(n2nccc2NC(=O)CCc2ccccc2)CC1	none (no result: FBPA Giardia inh)
O=C(CN1C(=O)NC2(CCCCC2)C1=O)N1CCN(S(=O)(=O)/C=C/c2ccccc2)CC1	none (no result: Shiga inhibitor, FBPA Giardia inh, LmPK inhibitor, Cycloheximide cs)
CC1CN(c2ccccc2)CCN1C(=O)c1cc(COc2c(F)cccc2F)on1 (stereo not drawn)	none
Cc1ccc2c(c1)cc1c(=O)n(CC(=O)NC3CCCCC3)nc(C)n12	none (no result: Shiga inhibitor, FBPA Giardia inh, LmPK inhibitor, Cycloheximide cs)
CC(C)(C)NS(=O)(=O)c1ccc(CCC(=O)NCc2ccc3c(c2)OCO3)cc1	Sm TGR inh 32µM
C=CC(C)N1C(=O)S/C(=C\c2ccc(N3CCOCC3)cc2C)C1=O (stereo not drawn)	Cycloheximide cs 17
C/C(=N\NC(=O)CSc1nc2ccccc2s1)c1ccco1	Shiga inhibitor 48, Cycloheximide cs 17
CC1=NN(c2cccc(C(=O)O)c2)C(=O)/C1=C\C=C/c1ccccc1	TbPYK inhibitor inconclusive, Shiga inhibitor active, Sm TGR inh 11µM, Cycloheximide cs 80
CCOC(=O)Cn1nc(-c2ccccc2)nc1-c1ccccc1	Cycloheximide cs 26
Cc1cccn2cc(-c3ccc(Cl)cc3)nc12	Shiga inhibitor 62, LmPK inhibitor inconclusive, Cycloheximide cs 45
O=C(CCS(=O)(=O)c1ccccc1)Nc1nc2c(s1)COc1ccccc1-2	Sm TGR inh 32µM
CCc1cc2c(=O)n3c(nc2s1)-c1[nH]c2ccc(OC)cc2c1CC3	Cycloheximide cs 15

Screens as filed in PubChem BioAssay.
